According to PubChem BioAssay (NCATS):
Results filed as inconclusive are left out. Where a call stands in place of a potency, no number is given. A number with no mark means an inactive call. Activity calls are given as the source filed them. Calls come from the whole dose curve; as a rule, active = well fitted inhibition curve with a large enough effect; inconclusive = small, poorly fitted or top-dose-only effect; inactive = flat fitted curve, though single readings scatter.

Assays:
[1] = qHTS profiling for inhibitors of Plasmodium falciparum proliferation (AID 504749); for all read-outs here: nearly all actives have a fitted effect of over 60% in size; details: P. falciparum in erythrocytes, SYBR Green DNA, 72 h; for activity, negative = inhibition: at 28.7 µM (top of the series)
Outline: (§1)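 In a 72 h erythrocytic culture (37 C, humidified, 5% CO2) at 2.5% hematocrit and 0.3% starting parasitemia, compounds were tested; SYBR Green I in detergent lysis buffer stained parasite DNA overnight.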

3D7 = test: as above; details: P. falciparum in erythrocytes, SYBR Green DNA, 72 h; series mostly up to 28.7 µM
Outline: as §1

7G8 = test: as above; details: P. falciparum in erythrocytes, SYBR Green DNA, 72 h; series mostly up to 28.7 µM
Outline: as §1

AA1029 = test: as above; details: P. falciparum in erythrocytes, SYBR Green DNA, 72 h; series mostly up to 28.7 µM
Outline: as §1

AS120 = test: as above; details: P. falciparum in erythrocytes, SYBR Green DNA, 72 h; series mostly up to 28.7 µM
Outline: as §1

ATS189 = test: as above; details: P. falciparum in erythrocytes, SYBR Green DNA, 72 h; series mostly up to 28.7 µM
Outline: as §1

ATS95 = test: as above; details: P. falciparum in erythrocytes, SYBR Green DNA, 72 h; series mostly up to 28.7 µM
Outline: as §1

C2A = test: as above; details: P. falciparum in erythrocytes, SYBR Green DNA, 72 h; series mostly up to 28.7 µM
Outline: as §1

CP185 = test: as above; details: P. falciparum in erythrocytes, SYBR Green DNA, 72 h; series mostly up to 28.7 µM
Outline: as §1
Potency is the fitted concentration of half-maximal effect.

Compound | activity, negative = inhibition ([1]; parasite line A) | activity, negative = inhibition ([1]; parasite line B) | Potency (3D7) | Potency (7G8) | Potency (AA1029) | Potency (AS120) | Potency (ATS189) | Potency (ATS95) | Potency (C2A) | Potency (CP185) | Potency ([1]; parasite line A) | Potency ([1]; parasite line B)
O=C(O)c1ccc(S(=O)(=O)N(Cl)Cl)cc1 | -4.58% | 5.75% | inactive | inactive | inactive | inactive | inactive | inactive | inactive | inactive | – | –
O=C(Nc1cccc(C2=NCCN2)c1)Nc1cccc(C2=NCCN2)c1 | – | – | 10 µM (active) | 0.398 µM (active) | 7.08 µM (active) | 2.82 µM (active) | 2.82 µM (active) | 5.01 µM (active) | 5.01 µM (active) | 4.47 µM (active) | 8.91 µM (active) | 11.2 µM (active)
N#CCC(=O)NN | 10.6% | 7.8% | inactive | inactive | inactive | inactive | inactive | inactive | inactive | inactive | – | –
CN(Cc1ccc(C(C)(C)C)cc1)Cc1cccc2ccccc12 | -10% | -26.9% | inactive | 11.2 µM (active) | inactive | inactive | inactive | – | inactive | inactive | – | –
CCCCCCCCCCCCCC[N+](C)(C)Cc1ccccc1 | – | – | 3.55 µM (active) | 2.24 µM (active) | 6.31 µM (active) | 7.08 µM (active) | 7.08 µM (active) | 7.08 µM (active) | 3.98 µM (active) | 6.31 µM (active) | 4.47 µM (active) | 7.94 µM (active)
CC(C)NCC(O)c1ccc2ccccc2c1 (stereo unspecified) | – | – | 11.2 µM (active) | 1.41 µM (active) | 5.01 µM (active) | 7.94 µM (active) | 8.91 µM (active) | 8.91 µM (active) | – | 8.91 µM (active) | 11.2 µM (active) | 4.47 µM (active)
CCc1ccc(C(=O)C(C)CN2CCCCC2)cc1 (stereo unspecified) | 2.55% | 6.09% | inactive | inactive | inactive | inactive | inactive | inactive | inactive | inactive | – | –
CCCCCCCCCCCCCCCCO | 1.6% | 8.58% | inactive | inactive | inactive | inactive | – | inactive | inactive | inactive | – | –
CCCCCCCCCCCCSCCOCCO | 9.57% | 14.6% | inactive | inactive | inactive | inactive | inactive | inactive | inactive | inactive | – | –
Cc1cc(C)cc(OCC2CNC(=O)O2)c1 (stereo unspecified) | -4.76% | 4.34% | inactive | inactive | inactive | inactive | inactive | inactive | inactive | inactive | – | –
CN(C)CCC[C@@]1(c2ccc(F)cc2)OCc2cc(C#N)ccc21 | 3.06% | 6.35% | inactive | inactive | – | inactive | inactive | inactive | inactive | inactive | – | –
COc1ccc(/C=N/NC(=O)c2ccncc2)cc1OC | 6.74% | 9.47% | inactive | inactive | inactive | inactive | inactive | inactive | inactive | inactive | – | –
CCN(CC)CCNC(=O)COc1ccc(OC)cc1 | 19.5% | 3.1% | inactive | inactive | inactive | inactive | inactive | inactive | inactive | inactive | – | –
CCOC(=O)c1c(N)sc2c1CCN(Cc1ccccc1)C2 | – | – | 11.2 µM (active) | 6.31 µM (active) | 5.01 µM (active) | 8.91 µM (active) | 7.94 µM (active) | 8.91 µM (active) | 11.2 µM (active) | 5.01 µM (active) | 10 µM (active) | 5.01 µM (active)
Cc1nc(-c2ccc(Cl)cc2)oc1COC(C)(C)C(=O)O | 9.36% | 9.87% | inactive | inactive | inactive | inactive | inactive | inactive | inactive | inactive | – | –
CCc1oc2ccccc2c1C(=O)c1cc(Br)c(O)c(Br)c1 | -3.41% | -11.9% | inactive | inactive | inactive | inactive | inactive | inactive | inactive | inactive | – | –
CCOc1cc(OCC)c(C(=O)CCC(=O)O)cc1OCC | 5.68% | 1.04% | inactive | inactive | inactive | inactive | inactive | inactive | inactive | inactive | – | –
CC(C)Nc1cccnc1N1CCN(C(=O)c2cc3cc(NS(C)(=O)=O)ccc3[nH]2)CC1 | -10.7% | 24% | inactive | 12.6 µM (active) | inactive | inactive | inactive | inactive | inactive | inactive | – | –
CC1(COc2ccc(CC3SC(=O)NC3=O)cc2)CCCCC1 (stereo unspecified) | 11% | -0.436% | inactive | inactive | inactive | inactive | inactive | inactive | inactive | inactive | – | –
NC(N)=NCc1cccc(I)c1 | -25.5% | -23.4% | inactive | inactive | inactive | inactive | inactive | inactive | inactive | inactive | – | –
